Among the data in PubChem BioAssay (NCI) are growth values, retold here.

Among the test systems are NCI-H23 lung; NCI-H226 lung; NCI-H322M lung; HOP-62 NSCLC; NCI-H460 lung; HOP-92 NSCLC; NCI-H522 lung; A549/ATCC NSCLC; 786-0 renal; COLO 205 colon; DU-145 prostate; K-562 leukemia; MALME-3M melanoma; MDA-MB-231 breast; RXF 393 renal; SF-268 CNS; SF-295 CNS; SF-539 CNS; UACC-257 melanoma; M14 melanoma.
Holding throughout (experiment): NCI-60 one-dose screen, 48 h (100 = growth as untreated, 0 = no growth, -100 = all killed)
What all share (settings): 10 µM unless noted

Each structure is given as a SMILES string. This is part of a sample that, as a whole, favours compounds with a hit. Of some 83,000 tested, about 20% had one in any assay.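 Treatment: one concentration, 48 hours, 96-well format. Scoring: percent growth, with anything below 10 considered active.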 Values without a mark were called inactive. Activity calls are given as the source filed them.

In the case of `O=C1/C(=C/c2cccc(Br)c2)COc2ccc(O)c(O)c21`, the growth is 17% with NCI-H23 lung; 83.4% with NCI-H226 lung; 25.7% with NCI-H322M lung; -30.8% (active) in the test on HOP-62 NSCLC; 5.86% (active) in the test on NCI-H460 lung; -41.1% (active) with HOP-92 NSCLC. Moreover, the growth with NCI-H522 lung is -67.6% (active); in the test on A549/ATCC NSCLC it was 11.2%; with 786-0 renal it was -86.9% (active); in the test on COLO 205 colon, 6.56% (active); with DU-145 prostate, -7.02% (active); in the test with K-562 leukemia, 10.3%. The growth was -44.9% (active) in the test on MALME-3M melanoma; -26.7% (active) with MDA-MB-231 breast; -56.5% (active) in the test with RXF 393 renal; -23.9% (active) with SF-268 CNS; 34.8% in the test with SF-295 CNS; -85.4% (active) in the test with SF-539 CNS. Moreover, the growth is 10.9% with UACC-257 melanoma and -5.09% (active) in the test on M14 melanoma.
For the compound `C#CCOc1cccc(Nc2ncnc3c(NC(=O)CCl)cccc23)c1`, the growth with NCI-H23 lung was 6.09% (active); in the test on NCI-H226 lung, 48.9%; in the test on NCI-H322M lung, 72.5%; in the test with HOP-62 NSCLC, 95.7%; in the test on NCI-H460 lung, 51.2%; with HOP-92 NSCLC, -62.1% (active). The growth was -73.5% (active) in the test on NCI-H522 lung; 47.4% in the test on A549/ATCC NSCLC; -45.4% (active) in the test on 786-0 renal; -55.5% (active) with COLO 205 colon; 58.9% in the test on DU-145 prostate; -21.7% (active) in the test with K-562 leukemia. In addition, the growth in the test on MALME-3M melanoma was -74.7% (active); with MDA-MB-231 breast it was -25.6% (active); in the test on RXF 393 renal, 56.2%; in the test on SF-268 CNS it was 3.94% (active); in the test with SF-295 CNS, 95.6%; in the test with SF-539 CNS, -91.3% (active). For the same compound, the growth with UACC-257 melanoma was 56.9%; in the test with M14 melanoma it was 5.19% (active).
Take `O=C(NS(=O)(=O)c1ccccc1)n1cc(-c2ccncc2)c(-c2cc(O)cc(Cl)c2)n1`: the growth in the test with NCI-H23 lung is 104%; in the test on NCI-H226 lung, 104%; in the test on NCI-H322M lung it was 108%; with HOP-62 NSCLC, 115%; with NCI-H460 lung, 111%; in the test with HOP-92 NSCLC, 103%. In addition, the growth in the test with NCI-H522 lung was 76.1%; in the test on A549/ATCC NSCLC it was 97.5%; in the test with 786-0 renal it was 98%; in the test on COLO 205 colon it was 114%; with DU-145 prostate it was 112%; with K-562 leukemia, 78%. Further, the growth in the test on MALME-3M melanoma is 15.3%; with MDA-MB-231 breast, 90.4%; with RXF 393 renal it was 112%; in the test on SF-268 CNS, 108%; with SF-295 CNS it was 110%; in the test with SF-539 CNS, 86.5%. In addition, the values for the growth with UACC-257 melanoma and with M14 melanoma were 70.8% and 32.1%, respectively.
In the case of `CCOc1cc(\C=N/N=C(N)/C(N)=N\N=C/c2ccc(O)c(OCC)c2)ccc1O`, the growth with NCI-H23 lung is 97.7%; with NCI-H226 lung, 99.9%; with NCI-H322M lung, 103%; in the test with HOP-62 NSCLC, 109%; in the test with NCI-H460 lung, 107%; in the test on HOP-92 NSCLC, 116%. In addition, the growth in the test with NCI-H522 lung was 105%; in the test on A549/ATCC NSCLC, 107%; with 786-0 renal it was 110%; in the test with COLO 205 colon, 5.55% (active); in the test on DU-145 prostate it was 111%; in the test with K-562 leukemia, 83%. Also, the growth was 123% in the test on MALME-3M melanoma; 94.7% in the test with MDA-MB-231 breast; 95.9% with RXF 393 renal; 98.1% with SF-268 CNS; 106% in the test on SF-295 CNS; 112% with SF-539 CNS. Also, the figures for the growth in the test on UACC-257 melanoma and with M14 melanoma were 108% and 113%, respectively.
For the compound `C=C1C(=O)O[C@H]2[C@H]1CC/C(CNC(=O)/C=C/c1cc(OC)c(OC)c(OC)c1)=C\CC[C@@]1(C)O[C@@H]21`, the growth is -31.3% (active) with NCI-H23 lung; -61.8% (active) in the test on NCI-H226 lung; 60% with NCI-H322M lung; 26% with HOP-62 NSCLC; 82.3% with NCI-H460 lung; -36% (active) in the test on HOP-92 NSCLC. In addition, the growth in the test on NCI-H522 lung is -93.5% (active); in the test on A549/ATCC NSCLC it was 40%; in the test with 786-0 renal it was -68.5% (active); with COLO 205 colon it was -86.5% (active); in the test with DU-145 prostate, 7.86% (active); in the test on K-562 leukemia, -9.87% (active). Besides, the growth is -36.6% (active) with MALME-3M melanoma; 5.65% (active) with MDA-MB-231 breast; -88% (active) with RXF 393 renal; 28.1% with SF-268 CNS; 50.4% with SF-295 CNS; -36% (active) with SF-539 CNS. Also, the growth is -26.1% (active) in the test with UACC-257 melanoma and -32.3% (active) in the test on M14 melanoma.
With `CO[C@H]1CC(c2ccc[nH]2)=N[C@]12O[C@@H](C)C[C@@H]1CCCCCCCc3ccc([nH]3)[C@H]12`, the growth in the test with NCI-H23 lung is 28.1%; in the test with NCI-H226 lung it was 29.3%; with NCI-H322M lung, 37.8%; with HOP-62 NSCLC, 14.8%; in the test with NCI-H460 lung, 17%; with HOP-92 NSCLC, 10.3%. Moreover, the growth in the test on NCI-H522 lung was 20.8%; with A549/ATCC NSCLC it was 11.2%; with 786-0 renal, 11.7%; in the test on COLO 205 colon, 7.52% (active); in the test with DU-145 prostate, 30.3%; in the test on K-562 leukemia it was 21.3%. The growth in the test on MALME-3M melanoma is -14.5% (active); in the test on MDA-MB-231 breast, 14.1%; in the test on RXF 393 renal, 52.7%; in the test with SF-268 CNS, 48.6%; in the test with SF-295 CNS it was 17.4%; with SF-539 CNS, 20%. In addition, the growth in the test with UACC-257 melanoma and in the test on M14 melanoma was 13.2% throughout.
As for `CN1CCN(CCCNC(=O)c2c3c(n4ccccc24)C(=O)c2ncccc2C3=O)CC1`, the growth is -24.3% (active) in the test with NCI-H23 lung; 33.7% in the test with NCI-H226 lung; -23.9% (active) with NCI-H322M lung; 25.8% with HOP-62 NSCLC; -60.1% (active) in the test on NCI-H460 lung; 14.9% in the test on HOP-92 NSCLC. In addition, the growth was -43.4% (active) with NCI-H522 lung; -25.5% (active) in the test with A549/ATCC NSCLC; 28.5% in the test with 786-0 renal; -73% (active) in the test on COLO 205 colon; 17.8% with DU-145 prostate; -1.31% (active) in the test on K-562 leukemia. Further, the growth in the test on MALME-3M melanoma was -91.2% (active); with MDA-MB-231 breast it was 0.342% (active); in the test on RXF 393 renal, 21.1%; with SF-268 CNS, 9.37% (active); with SF-295 CNS it was 28.4%; in the test on SF-539 CNS, -4.38% (active). Besides, the growth with UACC-257 melanoma is -55.8% (active); in the test on M14 melanoma, -53.9% (active).
In the case of `COc1ccc(NC(=O)c2ccc(Cl)cc2Cl)cc1`, the growth in the test with NCI-H23 lung was 85.3%; with NCI-H226 lung, 105%; with NCI-H322M lung, 103%; in the test on HOP-62 NSCLC, 107%; in the test with NCI-H460 lung it was 97.8%; with HOP-92 NSCLC it was 104%. Moreover, the growth with NCI-H522 lung was 97.1%; with A549/ATCC NSCLC it was 96.5%; in the test on 786-0 renal, 93%; with COLO 205 colon, 101%; in the test on DU-145 prostate, 95.1%; in the test on K-562 leukemia, 99%. In addition, the growth was 104% with MALME-3M melanoma; 109% in the test with MDA-MB-231 breast; 108% with RXF 393 renal; 100% in the test with SF-268 CNS; 102% with SF-295 CNS; 98.9% in the test with SF-539 CNS. Further, the growth in the test on UACC-257 melanoma is 96.8%; in the test on M14 melanoma it was 93.3%.
